Records with an inconclusive call do not appear. The source made the active and inactive calls. The call rests on the fitted dose curve; in most records, active means well fitted inhibition curve with a large enough effect; inconclusive means small, poorly fitted or top-dose-only effect; inactive means flat fitted curve, though single readings scatter.
What was measured:
[1] = qHTS profiling for inhibitors of Plasmodium falciparum proliferation (AID 504749);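 on activity, negative = inhibition: 0% = DMSO vehicle and full inhibition = artemisinin control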; on all read-outs here: nearly all actives have a fitted effect of over 60% in size; conditions: P. falciparum in erythrocytes, SYBR Green DNA, 72 h; for activity, negative = inhibition: at 28.7 µM (top of the series)
In short: (§1)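 Each compound contacts P. falciparum-infected red blood cells for 72 h at 37 C; lysis buffer (Tris, EDTA, saponin, Triton X, SYBR Green I) is added and fluorescence measured next morning; values normalized to controls.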

[2] = test system: 3D7; experiment: as above; conditions: P. falciparum in erythrocytes, SYBR Green DNA, 72 h; series mostly up to 28.7 µM
In short: as §1

[3] = test system: 7G8; experiment: as above; conditions: P. falciparum in erythrocytes, SYBR Green DNA, 72 h; series mostly up to 28.7 µM
In short: as §1

[4] = test system: AA1029; experiment: as above; conditions: P. falciparum in erythrocytes, SYBR Green DNA, 72 h; series mostly up to 28.7 µM
In short: as §1

[5] = test system: AS120; experiment: as above; conditions: P. falciparum in erythrocytes, SYBR Green DNA, 72 h; series mostly up to 28.7 µM
In short: as §1

[6] = test system: ATS189; experiment: as above; conditions: P. falciparum in erythrocytes, SYBR Green DNA, 72 h; series mostly up to 28.7 µM
In short: as §1

[7] = test system: ATS95; experiment: as above; conditions: P. falciparum in erythrocytes, SYBR Green DNA, 72 h; series mostly up to 28.7 µM
In short: as §1

[8] = test system: C2A; experiment: as above; conditions: P. falciparum in erythrocytes, SYBR Green DNA, 72 h; series mostly up to 28.7 µM
In short: as §1

[9] = test system: CP185; experiment: as above; conditions: P. falciparum in erythrocytes, SYBR Green DNA, 72 h; series mostly up to 28.7 µM
In short: as §1

[10] = test system: CP191; experiment: as above; conditions: P. falciparum in erythrocytes, SYBR Green DNA, 72 h; series mostly up to 28.7 µM
In short: as §1

[11] = test system: CP192; experiment: as above; conditions: P. falciparum in erythrocytes, SYBR Green DNA, 72 h; series mostly up to 28.7 µM
In short: as §1

[12] = test system: CP194; experiment: as above; conditions: P. falciparum in erythrocytes, SYBR Green DNA, 72 h; series mostly up to 28.7 µM
In short: as §1

[13] = test system: CP201; experiment: as above; conditions: P. falciparum in erythrocytes, SYBR Green DNA, 72 h; series mostly up to 28.7 µM
In short: as §1

[14] = test system: CP203; experiment: as above; conditions: P. falciparum in erythrocytes, SYBR Green DNA, 72 h; series mostly up to 28.7 µM
In short: as §1

[15] = test system: CP211; experiment: as above; conditions: P. falciparum in erythrocytes, SYBR Green DNA, 72 h; series mostly up to 28.7 µM
In short: as §1

[16] = test system: CP215; experiment: as above; conditions: P. falciparum in erythrocytes, SYBR Green DNA, 72 h; series mostly up to 28.7 µM
In short: as §1

[17] = test system: CP217; experiment: as above; conditions: P. falciparum in erythrocytes, SYBR Green DNA, 72 h; series mostly up to 28.7 µM
In short: as §1

[18] = test system: CP237; experiment: as above; conditions: P. falciparum in erythrocytes, SYBR Green DNA, 72 h; series mostly up to 28.7 µM
In short: as §1

[19] = test system: CP238; experiment: as above; conditions: P. falciparum in erythrocytes, SYBR Green DNA, 72 h; series mostly up to 28.7 µM
In short: as §1

[20] = test system: CP247; experiment: as above; conditions: P. falciparum in erythrocytes, SYBR Green DNA, 72 h; series mostly up to 28.7 µM
In short: as §1
Potency means the concentration at half of the fitted maximal effect.

CNC(=O)c1c(I)c(C(=O)NCC(=O)Nc2c(I)c(C(=O)O)c(I)c(C(=O)NCCO)c2I)c(I)c(N(C)C(C)=O)c1I
inactive: activity, negative = inhibition ([1]; parasite line B) 2.12% | Potency [2] | Potency [3] | Potency [4] | Potency [5] | Potency [6] | Potency [7] | Potency [8] | Potency [9] | Potency [10] | Potency [11] | Potency [12] | Potency [13] | Potency [14] | Potency [15] | Potency [16] | Potency [17] | Potency [18] | Potency [19] | Potency [20]

C/C(=C\C(=O)OCCCCCCCCC(=O)O)C[C@@H]1OC[C@H](C[C@@H]2O[C@H]2[C@@H](C)[C@H](C)O)[C@@H](O)[C@H]1O
active: Potency [12] 0.135 µM

S=C1SCN(Cc2ccccc2)CN1Cc1ccccc1
inactive: activity, negative = inhibition ([1]; parasite line A) -6.7% | Potency [2] | Potency [3] | Potency [4] | Potency [5] | Potency [6] | Potency [7] | Potency [8] | Potency [9] | Potency [10] | Potency [11] | Potency [12] | Potency [13] | Potency [14] | Potency [15] | Potency [16] | Potency [17] | Potency [18] | Potency [19] | Potency [20]

O=C(c1cc2ccccc2o1)N1CCN(Cc2ccccc2)CC1
inactive: Potency [8] | Potency [11] | Potency [19]
active: Potency ([1]; parasite line A) 7.94 µM | Potency [3] 7.94 µM | Potency [5] 8.91 µM

CC[C@H]1OC(=O)[C@H](C)[C@@H](O[C@H]2C[C@@](C)(OC)[C@@H](O)[C@H](C)O2)[C@H](C)[C@@H](O[C@@H]2O[C@H](C)C[C@H](N(C)C)[C@H]2O)[C@](C)(O)C[C@@H](C)CN(C)[C@H](C)[C@@H](O)[C@]1(C)O
active: Potency [3] 12.6 µM | Potency [4] 4.47 µM | Potency [5] 5.01 µM | Potency [6] 12.6 µM | Potency [7] 7.94 µM | Potency [8] 4.47 µM | Potency [9] 5.01 µM | Potency [17] 5.62 µM | Potency [18] 5.01 µM | Potency [19] 5.62 µM
inactive: Potency [2]

CC[C@H]1OC(=O)[C@H](C)[C@@H](O[C@H]2C[C@@](C)(OC)[C@@H](O)[C@H](C)O2)C(C)[C@@H](O[C@@H]2O[C@H](C)C[C@H](N(C)C)[C@@H]2O)[C@](C)(OC)C[C@@H](C)C(=O)[C@H](C)[C@@H](O)[C@]1(C)O (stereo partly drawn)
inactive: Potency [3] | Potency [4] | Potency [6] | Potency [7] | Potency [8] | Potency [9] | Potency [11] | Potency [13] | Potency [14] | Potency [19] | Potency [20]
active: Potency [18] 7.94 µM

O=P(O)(O)OP(=O)(O)O
inactive: activity, negative = inhibition ([1]; parasite line A) -13.9% | Potency [2] | Potency [7] | Potency [8] | Potency [9] | Potency [10] | Potency [11] | Potency [12] | Potency [13] | Potency [14] | Potency [15] | Potency [16] | Potency [18] | Potency [20]
active: Potency [3] 10 µM

CCCC(CCC)C(=O)OC1C[C@H]2CC[C@@H](C1)[N+]2(C)C (stereo partly drawn)
active: Potency ([1]; parasite line A) 5.62 µM | Potency [3] 11.2 µM | Potency [4] 11.2 µM

OC/C=C/c1ccccc1
inactive: activity, negative = inhibition ([1]; parasite line A) -0.356% | Potency [2] | Potency [3] | Potency [4] | Potency [5] | Potency [6] | Potency [7] | Potency [8] | Potency [9] | Potency [10] | Potency [11] | Potency [12] | Potency [13] | Potency [15] | Potency [16] | Potency [17] | Potency [18] | Potency [19] | Potency [20]

C=CC[N+]1([C@H]2C[C@H]3[C@@H]4CC[C@H]5C[C@H](O)[C@@H](N6CCOCC6)C[C@]5(C)[C@H]4CC[C@]3(C)[C@H]2OC(C)=O)CCCC1
active: Potency [4] 11.2 µM
inactive: Potency [2]

CN(C)C(=O)CCSC(SCCC(=O)O)c1cccc(/C=C/c2ccc3ccc(Cl)cc3n2)c1 (stereo not drawn)
inactive: Potency [11] | Potency [13] | Potency [14] | Potency [15] | Potency [16]
active: Potency [3] 8.91 µM | Potency [5] 10 µM

OCc1ccccc1
active: Potency [3] 2.82 µM
inactive: activity, negative = inhibition ([1]; parasite line B) -27.8% | Potency [4] | Potency [8] | Potency [9] | Potency [11] | Potency [12] | Potency [13] | Potency [15] | Potency [19]

c1ccc2c(c1)Sc1ccccc1N2CCN1CCCC1
active: Potency [2] 11.2 µM | Potency [3] 7.08 µM | Potency [4] 7.94 µM | Potency [5] 7.08 µM | Potency [6] 8.91 µM | Potency [7] 8.91 µM | Potency [9] 10 µM | Potency [12] 13.5 µM | Potency [13] 13.5 µM | Potency [15] 13.5 µM | Potency [16] 12 µM | Potency [17] 7.08 µM | Potency [18] 5.01 µM | Potency [19] 11.2 µM | Potency [20] 7.08 µM

CN(C)CCC=C1c2ccccc2C(C)(C)c2ccccc21
active: Potency [3] 7.94 µM
inactive: Potency [2] | Potency [6] | Potency [11] | Potency [19] | Potency [20]

CNC(=O)[C@H](Cc1c[nH]c2ccccc12)NC(=O)[C@@H](CC(=O)NO)CC(C)C
inactive: Potency [4] | Potency [6] | Potency [13]
active: Potency ([1]; parasite line A) 11.2 µM | Potency [2] 10 µM | Potency [3] 11.2 µM

Source: PubChem BioAssay (NCATS)
